Compound activity (PubChem)
BAZ2B block = blocks human BAZ2B | AlphaScreen BAZ2B-H3K14Ac peptide displacement | Potency, µM (titrated, usually from 114 µM), inactives show top-dose activity change, negative = inhibition, usual class: inhibitors | actives 4.4% (n = 360,000) | Q9UIF8; also: % is scaled to controls: 0 for no effect and ±100 for the full control effect; nearly all actives have a fitted effect of over 60% in size
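Inhibition is scored as reduced AlphaScreen emission. The BAZ2B/b-H3(5-23)K14Ac complex (50 nM each) in PBS pH 7.4, 0.01% Tween-20 meets compound (up to 110 uM) for 30 min at RT before bead addition.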
HP1b binding inh = inhibitors of HP1-beta chromodomain binding to methylated histone tails; P83916; AlphaScreen HP1-beta / biotin-H3K9me3 peptide binding; Potency, µM (highest dose often 114 µM), for the others: at the top dose activity change, negative = inhibition, hits mostly inhibitors; actives 0.56% (n = 390,000); also: nearly all actives have a fitted effect of over 70% in size
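HP1-beta protein (50 nM final) preincubated 30 min at room temperature with biotinylated H3(1-18)K9me3 peptide (50 nM) in PBS pH 7.4, 0.01% Tween-20, then compound added for 30 min. AlphaScreen streptavidin donor/nickel chelate acceptor beads (10 ug/mL final), 30 min dark, luminescence read.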
Sfp inh = Sfp phosphopantetheinyl transferase inhibition | Q9F4F7 | Biochemical Sfp PPTase activity, qHTS | Potency, µM, for the others: largest response in the series, negative = inhibition, most hits filed as inhibitors | actives 3.5% (n = 310,000);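 also: the enzyme is Sfp with the accession as filed and its product quenches rhodamine fluorescence; 0% = enzyme reaction without inhibitor and -100% = no enzyme wells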
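Step 1, compound plus 15 nM Sfp-PPTase, 15 min, room temperature. Step 2, add rhodamine-CoA (5 uM) and BHQ-2-YbbR (12.5 uM). Step 3, read 525/598 nm fluorescence at 0 and 30 min.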
TDP1 block = TDP1 (human) enzyme inhibition; Q9NUW8; recombinant TDP1, AlphaScreen DNA substrate cleavage; Potency, µM (highest dose often 130 µM), without a hit: at the top dose activity change, negative = inhibition, usual class: inhibitors; actives 0.28% (n = 350,000); also: % is scaled to controls: 0 for no effect and ±100 for the full control effect; nearly all actives have a fitted effect of over 40% in size
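Signal: AlphaScreen proximity between streptavidin donor and anti-FITC acceptor beads on intact substrate. Reaction: Tdp1 1 nM, substrate 15 nM final, 5 min RT after 15 min compound preincubation.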
G9a inh = blocks human histone lysine methyltransferase G9a; Potency, µM (doses to about 102 µM), for inactives: at the highest dose activity, negative = inhibition, actives largely listed as inhibitors; actives 8.8% (n = 350,000); Q96KQ7; G9a H3K9 monomethylation, AlphaScreen, 2 h; AID 504332; also: % is scaled to controls: 0 for no effect and ±100 for the full control effect; nearly all actives have a fitted effect of over 75% in size
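G9a (20 nM) preincubated 15 min RT with compounds, then 500 nM biotinylated H3K9 peptide and 20 uM SAM added; 2 h RT reaction. Monomethyl-H3K9 product detected by AlphaScreen with anti-H3K9me1 antibody, streptavidin donor and anti-rabbit IgG acceptor beads.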
JMJD2A Tudor inh = blocks the human JMJD2A Tudor domain. AlphaScreen JMJD2A-Tudor / H3K4me3 peptide binding. Potency, µM (titrated, usually from 114 µM), for inactives: at the top dose activity change, negative = inhibition, actives largely listed as inhibitors. actives 4.4% (n = 390,000). AID 504339. O75164; also: % is scaled to controls: 0 for no effect and ±100 for the full control effect; nearly all actives have a fitted effect of over 50% in size
Active calls of the source: *; ? = inconclusive; nt = no result shown; ! = a repeat was not active; [ ] = remark or other dose. Hits are enriched below; roughly 12% of the tested compounds scored in any of these assays. Calls follow the shape of the dose curve; as a rule, active = well fitted curve in the direction sought with a large enough effect; inconclusive = small, poorly fitted or top-dose-only effect, or another doubt; inactive = no such curve, though single readings can be large; an effect the other way counts as inactive or inconclusive. Potency is read from the fitted curve at half-maximal effect.

SMILES	BAZ2B block	HP1b binding inh	Sfp inh	TDP1 block	G9a inh	JMJD2A Tudor inh
COc1cc(/C=C2\C(=O)NC(=O)N(c3ccc(C)cc3)C2=O)cc(OC)c1O	4%	25%	35µM*	5%	20µM*	-3%
COc1ccc(OCC(=O)N2CCN(Cc3c[nH]c4ccccc34)CC2)cc1	nt	?	-15%	-2%	3.5µM*	3.5µM*
O=[N+]([O-])c1ccc(S(=O)(=O)N2CCn3cccc3C2c2ccccc2F)cc1 (stereo unspecified)	32µM*	13%	nt	13%	?	?
O=C(O)c1ccccc1N=Nc1c(O)[nH]c(=O)[nH]c1=O	-15%	37%	-6%	-10%	?	-13%
CC1CCCC(C2(O)C(=O)Nc3ccccc32)C1=O (stereo unspecified)	-33%	4%	-12%	3%	1.8µM*	-6%
CCN(CC)c1ccc(CNc2nc3ccccc3n2C)cc1	45µM*	24%	-2%	nt	nt	?
CCOc1ccc(NC(=O)CSc2oc(-c3ccccc3)nc2S(=O)(=O)c2ccc(Cl)cc2)cc1	-3%	47%	nt	3%	-32%[59 µM]	-8%
CN(C)c1ccc(P(=O)(OC2CCCCC2)C(Nc2ccccc2)c2cccnc2)cc1 (stereo unspecified)	40µM*	-17%	-7%	5%	nt	-21%
c1ccc(CCN2CCC(N3CCN(c4ccccc4)CC3)CC2)cc1	19%	27%	11%	6%	13%[59 µM]	-13%
CCOc1ccc(Cl)cc1CNCCc1ccccc1F	-22%	21%	?	-1%	19%	-10%
CCNC(=S)NCCC1=c2ccccc2=N/C1=C\c1c(O)n(C)c(=O)n(C)c1=O	?	?	16µM*	-4%	10µM*	-34%
O=c1[nH]c(O)c(C=Nc2ccccc2Oc2ccccc2)c(=O)[nH]1	-29%	18%	-6%	-7%	2%	?
C/C(=N\N(C)c1ccccc1)c1c(O)[nH]c(=O)[nH]c1=O	-3%	21%	7%	8%	50µM*	-7%
C[C@@H]1CCc2cc(F)cc3c(=O)c(C(=O)O)cn1c23	nt	nt	3%	12%[21 µM]	17%[21.5 µM]	nt
Cn1c(O)c(/C=C/C=Nc2ccccc2)c(=O)n(C)c1=S	-1%	24%	-11%	5%	45µM*	-14%
CC[C@]1(c2cccc(O)c2)CCCCN(C)C1	nt	nt	19%	9%[21 µM]	20%[21.5 µM]	nt
COC[C@H]1OC(=O)c2coc3c2[C@@]1(C)C1=C(C3=O)[C@H]2CCC(=O)[C@@]2(C)C[C@H]1OC(C)=O	nt	nt	?	13%[56.1 µM]	nt	nt
O=C1NC(=O)N(Cc2ccc(F)cc2)C(=O)/C1=C\C=C\c1ccco1	56µM*	9%	?	nt	40µM*	-20%[11.4 µM]
COc1ccc(C(=O)C23CN4CN(CN(C4)C2)C3)cc1	8%	23%	16%	0%	-42%	-21%
COc1ccc(-n2c(O)c(/C=C3\C=Nc4ccccc43)c(=O)[nH]c2=O)cc1	?	40%	-11%	nt	nt	-13%
C=CCn1c(O)c(C(CC)=Nc2ccc(N(C)C)cc2)c(=O)[nH]c1=O	?	25%	50µM*	0%	nt	-13%
CC[N+](C)(CC)CCCCOc1ccc2c(c1)C(=O)c1cc(OCCCC[N+](C)(CC)CC)ccc1-2	?	?	14µM*	-6%	32µM*	22µM*
O=C(O)C(Cl)Br (stereo unspecified)	nt	nt	nt	6%	nt	nt
Cc1ncc(CNC(=O)N(CCCl)N=O)c(N)n1	-10%	24%	-28%	5%[56.1 µM]	17µM*!	-34%
Nc1ccc(-c2ccc(N)c(Cl)c2)cc1Cl	nt	nt	nt	14%	nt	nt
CN(C)S(=O)(=O)c1cccc(C(=O)N2CCC(C(=O)O)(c3ccccc3)CC2)c1	2%	50%	4%	12%	-19%	-15%
Cc1ccccc1-n1c(/C=C/c2ccccn2)nc2ccccc2c1=O	-5%	9%	14%	1%	9%	-14%
CSc1nn(-c2ccc(C(=O)OCC(=O)NC(=O)NC(C)C)cc2)c(=S)s1	?	-10%	-6%	6%	-19%[59 µM]	?
O=C(O)CCCC[C@H]1SC[C@H]2NC(=O)N[C@@H]21	nt	nt	15%	29%[21 µM]	0.4µM*	nt
